Laboratory results: PubChem BioAssay AID1159580 (chemical genetic matrix, 2015)
Out of some 5,500 compounds screened, about 2,000 (36%) were called active. Roughly 18% stayed inconclusive and do not appear here. The list shows a part of the results. Unmarked numbers belong to inactive results. Rule as the data show it: active = normalized growth mostly below about 0.91 (no sharp cut-off); inconclusive = no clear call, values can overlap the other calls; inactive = mostly above about 0.92.

Test: chemical genetic growth profiling, strain panel (AID 1159580);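 also: tested at 20 µM; growth read once vehicle control cultures reached saturation at 30 °C; 1 = growth at the plate median or of vehicle wells; lower values mean less growth of the strain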
Conditions: growth OD
[1] = S. cerevisiae deletion strains, locus YAL013W, strain DEP1, active compounds read low
[2] = S. cerevisiae deletion strains, locus YDR150W, strain NUM1, active compounds read low
[3] = S. cerevisiae deletion strains, locus YGR078C, strain PAC10, active compounds read low
[4] = S. cerevisiae deletion strains, locus YJR075W, strain HOC1, active compounds read low
[5] = S. cerevisiae deletion strains, locus YMR263W, strain SAP30, active compounds read low
[6] = S. cerevisiae deletion strains, locus YMR307W, strain GAS1, active compounds read low
[7] = S. cerevisiae deletion strains, locus YNL128W, strain TEP1, active compounds read low
[8] = S. cerevisiae deletion strains, locus YNL322C, strain KRE1, active compounds read low
[9] = S. cerevisiae deletion strains, locus YPL055C, strain LGE1, active compounds read low
[10] = S. cerevisiae deletion strains, locus YAL040C, strain CLN3, active compounds read low
[11] = S. cerevisiae deletion strains, locus YCL061C, strain MRC1 (second series), active compounds read low
[12] = S. cerevisiae deletion strains, locus YDR363W, strain ESC2, active compounds read low
[13] = S. cerevisiae deletion strains, locus YER002W, strain NOP16, active compounds read low
[14] = S. cerevisiae deletion strains, locus YNL175C, strain NOP13, active compounds read low
[15] = S. cerevisiae deletion strains, locus YNL197C, strain WHI3, active compounds read low
[16] = S. cerevisiae deletion strains, locus YNL224C, strain SQS1, active compounds read low
[17] = S. cerevisiae deletion strains, locus YOR083W, strain WHI5 (second series), active compounds read low

CO[C@@H]1C[C@@H](C[C@H]2CC[C@H](C)[C@H]([C@@H](C)C(=O)O)O2)O[C@]2(O[C@](C)([C@H]3CC[C@@](C)(C4O[C@@H](C5O[C@@](O)(CO)[C@H](C)C[C@@H]5C)C[C@@H]4C)O3)C[C@H]2C)[C@@H]1C (some centres undefined)
normalized growth [1]: 1.03 | normalized growth (S. cerevisiae deletion strains, locus YBR021W, strain FUR4, active compounds read low): 1.19 [resistant] (active) | normalized growth (S. cerevisiae deletion strains, locus YBR229C, strain ROT2, active compounds read low): 1.04 | normalized growth (S. cerevisiae deletion strains, locus YCL029C, strain bik1, active compounds read low): 0.955 | normalized growth (S. cerevisiae deletion strains, locus YDL035C, strain GPR1, active compounds read low): 1.03 | normalized growth (S. cerevisiae deletion strains, locus YDL074C, strain BRE1, active compounds read low): 1.01 | normalized growth (S. cerevisiae deletion strains, locus YDL101C, strain DUN1, active compounds read low): 1.01 | normalized growth (S. cerevisiae deletion strains, locus YDL134C, strain PPH21, active compounds read low): 1.01 | normalized growth (S. cerevisiae deletion strains, locus YDL185W, strain tfp1, active compounds read low): 0.99 | normalized growth (S. cerevisiae deletion strains, locus YDL192W, strain arf1, active compounds read low): 0.961 | normalized growth (S. cerevisiae deletion strains, locus YDR101C, strain arx1, active compounds read low): 0.977 | normalized growth [2]: 1.04 | normalized growth (S. cerevisiae deletion strains, locus YDR162C, strain NBP2, active compounds read low): 1.01 | normalized growth (S. cerevisiae deletion strains, locus YDR318W, strain mcm21, active compounds read low): 0.966 | normalized growth (S. cerevisiae deletion strains, locus YDR388W, active compounds read low): 0.981 | normalized growth (S. cerevisiae deletion strains, locus YDR502C, strain sam2, active compounds read low): 0.99 | normalized growth (S. cerevisiae deletion strains, locus YEL061C, strain CIN8, active compounds read low): 1.02 | normalized growth (S. cerevisiae deletion strains, locus YER110C, active compounds read low): 1.03 | normalized growth (S. cerevisiae deletion strains, locus YER155C, strain BEM2, active compounds read low): 1.08 [resistant] (active) | normalized growth (S. cerevisiae deletion strains, locus YER167W, strain BCK2, active compounds read low): 1.02 | normalized growth (S. cerevisiae deletion strains, locus YGL078C, strain dbp3, active compounds read low): 0.976 | normalized growth (S. cerevisiae deletion strains, locus YGL086W, strain mad1, active compounds read low): 0.97 | normalized growth (S. cerevisiae deletion strains, locus YGL248W, strain PDE1, active compounds read low): 1.01 | normalized growth [3]: 1.02 | normalized growth (S. cerevisiae deletion strains, locus YGR135W, strain pre9, active compounds read low): 0.984 | normalized growth (S. cerevisiae deletion strains, locus YGR229C, strain SMI1, active compounds read low): 1.02 | normalized growth (S. cerevisiae deletion strains, locus YGR252W, strain gcn5, active compounds read low): 1.06 | normalized growth (S. cerevisiae deletion strains, locus YHR030C, strain SLT2, active compounds read low): 1.03 | normalized growth (S. cerevisiae deletion strains, locus YHR079C, strain IRE1 (second series), active compounds read low): 0.968 | normalized growth (S. cerevisiae deletion strains, locus YHR094C, strain hxt1, active compounds read low): 0.992 | normalized growth (S. cerevisiae deletion strains, locus YHR129C, strain ARP1, active compounds read low): 1.06 | normalized growth (S. cerevisiae deletion strains, locus YHR200W, strain rpn10, active compounds read low): 0.968 | normalized growth (S. cerevisiae deletion strains, locus YIL066C, strain RNR3, active compounds read low): 1.01 | normalized growth (S. cerevisiae deletion strains, locus YIL073C, strain SPO22, active compounds read low): 0.984 | normalized growth (S. cerevisiae deletion strains, locus YIL125W, strain kgd1, active compounds read low): 0.982 | normalized growth (S. cerevisiae deletion strains, locus YIR030C, strain dcg1, active compounds read low): 0.982 | normalized growth (S. cerevisiae deletion strains, locus YJL095W, strain BCK1, active compounds read low): 0.997 | normalized growth (S. cerevisiae deletion strains, locus YJL134W, strain LCB3, active compounds read low): 1.03 | normalized growth (S. cerevisiae deletion strains, locus YJL168C, strain set2, active compounds read low): 0.993 | normalized growth (S. cerevisiae deletion strains, locus YJL187C, strain SWE1 (second series), active compounds read low): 1.01 | normalized growth (S. cerevisiae deletion strains, locus YJR043C, strain POL32, active compounds read low): 1.02 | normalized growth [4]: 1 | normalized growth (S. cerevisiae deletion strains, locus YKL009W, strain mrt4, active compounds read low): 0.98 | normalized growth (S. cerevisiae deletion strains, locus YKL068W, active compounds read low): 1.01 | normalized growth (S. cerevisiae deletion strains, locus YKL085W, strain MDH1 (second series), active compounds read low): 0.978 | normalized growth (S. cerevisiae deletion strains, locus YKL085W, strain MDH1, active compounds read low): 0.978 | normalized growth (S. cerevisiae deletion strains, locus YKL190W, strain CNB1, active compounds read low): 1.02 | normalized growth (S. cerevisiae deletion strains, locus YKR001C, strain vps1, active compounds read low): 1.02 | normalized growth (S. cerevisiae deletion strains, locus YLR039C, strain RIC1, active compounds read low): 1.35 [resistant] (active) | normalized growth (S. cerevisiae deletion strains, locus YLR058C, strain SHM2, active compounds read low): 1.02 | normalized growth (S. cerevisiae deletion strains, locus YLR102C, strain apc9, active compounds read low): 0.997 | normalized growth (S. cerevisiae deletion strains, locus YLR262C, strain YPT6, active compounds read low): 1.45 [resistant] (active) | normalized growth (S. cerevisiae deletion strains, locus YLR268W, strain sec22, active compounds read low): 0.929 | normalized growth (S. cerevisiae deletion strains, locus YLR330W, strain CHS5, active compounds read low): 1.04 | normalized growth (S. cerevisiae deletion strains, locus YLR342W, strain FKS1 (second series), active compounds read low): 1.03 | normalized growth (S. cerevisiae deletion strains, locus YLR371W, strain rom2, active compounds read low): 0.999 | normalized growth (S. cerevisiae deletion strains, locus YLR418C, strain cdc73, active compounds read low): 1.02 | normalized growth (S. cerevisiae deletion strains, locus YML016C, strain PPZ1, active compounds read low): 1.03 | normalized growth (S. cerevisiae deletion strains, locus YML032C, strain rad52, active compounds read low): 0.986 | normalized growth (S. cerevisiae deletion strains, locus YML124C, strain tub3, active compounds read low): 0.983 | normalized growth (S. cerevisiae deletion strains, locus YMR078C, strain ctf18, active compounds read low): 1.03 | normalized growth (S. cerevisiae deletion strains, locus YMR223W, strain ubp8, active compounds read low): 0.994 | normalized growth [5]: 1.01 | normalized growth [6]: 1.17 | normalized growth (S. cerevisiae deletion strains, locus YNL067W, strain RPL9B, active compounds read low): 1.01 | normalized growth [7]: 1.04 | normalized growth (S. cerevisiae deletion strains, locus YNL153C, strain GIM3, active compounds read low): 0.999 | normalized growth (S. cerevisiae deletion strains, locus YNL233W, strain BNI4, active compounds read low): 0.996 | normalized growth (S. cerevisiae deletion strains, locus YNL250W, strain rad50, active compounds read low): 0.966 | normalized growth (S. cerevisiae deletion strains, locus YNL271C, strain bni1, active compounds read low): 1.01 | normalized growth (S. cerevisiae deletion strains, locus YNL298W, strain CLA4, active compounds read low): 0.989 | normalized growth (S. cerevisiae deletion strains, locus YNL307C, strain MCK1, active compounds read low): 1.01 | normalized growth [8]: 1.02 | normalized growth (S. cerevisiae deletion strains, locus YNR052C, strain pop2, active compounds read low): 0.976 | normalized growth (S. cerevisiae deletion strains, locus YOL006C, strain TOP1, active compounds read low): 0.814 | normalized growth (S. cerevisiae deletion strains, locus YOL012C, strain htz1): 1.61 | normalized growth (S. cerevisiae deletion strains, locus YOL147C, strain pex11, active compounds read low): 0.989 | normalized growth (S. cerevisiae deletion strains, locus YOR061W, strain CKA2, active compounds read low): 1.02 | normalized growth (S. cerevisiae deletion strains, locus YOR069W, strain VPS5, active compounds read low): 1.03 | normalized growth (S. cerevisiae deletion strains, locus YOR136W, strain idh2, active compounds read low): 0.976 | normalized growth (S. cerevisiae deletion strains, locus YOR144C, strain elg1, active compounds read low): 0.988 | normalized growth (S. cerevisiae deletion strains, locus YOR184W, strain ser1, active compounds read low): 0.975 | normalized growth (S. cerevisiae deletion strains, locus YOR316C, strain cot1, active compounds read low): 0.99 | normalized growth [9]: 1.03 | normalized growth (S. cerevisiae deletion strains, locus YPL241C, strain CIN2, active compounds read low): 1.04 | normalized growth (S. cerevisiae deletion strains, locus YPR119W, strain clb2, active compounds read low): 0.99 | normalized growth (S. cerevisiae deletion strains, locus YPR141C, strain kar3, active compounds read low): 0.986 | normalized growth (S. cerevisiae deletion strains, locus YPR163C, strain tif3, active compounds read low): 1.01 | normalized growth (S. cerevisiae deletion strains, locus YPR167C, strain met16, active compounds read low): 0.977 | normalized growth (S. cerevisiae deletion strains, strain wtn01, active compounds read low): 0.969 | normalized growth (S. cerevisiae strains, strain wild type, active compounds read low): 1

CC(N)=NCCCC[C@@H](N)C(=O)O
normalized growth [1]: 1.01 | normalized growth [10]: 0.998 | normalized growth [11]: 1.01 | normalized growth [2]: 1 | normalized growth [12]: 1.01 | normalized growth [13]: 0.994 | normalized growth [4]: 1 | normalized growth [5]: 1.01 | normalized growth [7]: 1.02 | normalized growth [14]: 1 | normalized growth [15]: 1.01 | normalized growth [16]: 1.01 | normalized growth [8]: 1.02 | normalized growth [17]: 1.01 | normalized growth [9]: 1

COC(=O)[C@@H](N)CCCN=C(N)N[N+](=O)[O-]
normalized growth [1]: 0.999 | normalized growth [10]: 1 | normalized growth [11]: 1 | normalized growth [2]: 1.01 | normalized growth [12]: 1.01 | normalized growth [13]: 0.991 | normalized growth [3]: 1.01 | normalized growth [6]: 0.986 | normalized growth [14]: 1 | normalized growth [15]: 0.994 | normalized growth [16]: 1 | normalized growth [8]: 1.02 | normalized growth [17]: 1
